These results are taken from the supplement of paper PMC13380429.

Values without a mark were called inactive.

This assay has as its system Vero E6 infected with SARS-CoV-2. The assay can be described thus: SARS-CoV-2 infection rate relative to infected DMSO; higher = more infection, active = 60 or less. To be noted: 24 h.
Regarding `CCN(CC)CCOc1ccc(C(O)(Cc2ccc(Cl)cc2)c2ccc(C)cc2)cc1` (centres undefined) [Triparanol] (0.833333 µM), the SARS-CoV-2 infection rate is 77.5%.

As for `CCOC(=O)c1cnc2c(cnn2CC)c1NN=C(C)C` [etazolate] (10 µM), the SARS-CoV-2 infection rate is 100%.

Regarding `COc1ccc(C(=O)C2CCN(CC(=O)N(Cc3nc4c(c(=O)[nH]3)COCC4)CC3CC3)CC2)cc1` (10 µM), the SARS-CoV-2 infection rate was 102%.

For the compound `N[C@@H](Cc1c[nH]c2ccc(O)cc12)C(=O)O` [5-hydroxytryptophan] (10 µM), the SARS-CoV-2 infection rate was 104%.

Take `Cc1ncc(CO)c(CO)c1O` [pyridoxine] (10 µM): the SARS-CoV-2 infection rate was 108%.

Regarding `CCOc1nc2cccc(C(=O)O)c2n1Cc1ccc(-c2ccccc2-c2noc(=O)[nH]2)cc1` [azilsartan] (10 µM), the SARS-CoV-2 infection rate is 109%.

`C[C@]12CCC(=O)C=C1CC[C@@H]1[C@@H]2C(=O)C[C@]2(C)C(=O)CC[C@@H]12` [adrenosterone] (10 µM): the SARS-CoV-2 infection rate is 97.5%.

Take `Cc1cccc(Nc2cc(Cl)nc(SCC(=O)O)n2)c1C` [pirinixic-acid] (10 µM): the SARS-CoV-2 infection rate was 108%.

For the compound `c1ccc(OCc2ccc(CCCN3CCOCC3)cc2)cc1` [fomocaine] (10 µM), the SARS-CoV-2 infection rate is 106%.

Regarding `C=CCc1ccc(O)c(-c2cc(CC=C)ccc2O)c1` [magnolol] (10 µM), the SARS-CoV-2 infection rate is 108%.

For the compound `O=C(Nc1ccc(-c2ccncc2)cc1)N[C@H](CO)c1ccccc1` (0.833333 µM), the SARS-CoV-2 infection rate was 94%.

As to `Cc1n[nH]c2ccc(-c3cncc(OC[C@@H](N)Cc4ccccc4)c3)cc12` (10 µM), the SARS-CoV-2 infection rate was 92.5%.

As to `CCS(=O)(=O)c1ccc2oc(-c3ccc4ccccc4c3)nc2c1` [ezutromid] (10 µM), the SARS-CoV-2 infection rate was 98.5%.

For `COc1ccc(C2(O)CCC(N3CC[C@@H](NC(=O)CNC(=O)c4cccc(C(F)(F)F)c4)C3)CC2)cn1` (some centres undefined) (10 µM), the SARS-CoV-2 infection rate is 105%.
